27 compounds from PubChem BioAssay AID588342 (National Center for Advancing Translational Sciences (NCATS), 2011) can be followed below.

About 25,000 (6.9%) of roughly 360,000 compounds were called active. Inconclusive results (about 9%) are left out. Calls follow the shape of the dose curve; as a rule, active = well fitted inhibition curve with a large enough effect; inconclusive = small, poorly fitted or top-dose-only effect; inactive = flat fitted curve, though single readings scatter. The entries come from a sample that favours actives as a whole. A call without a number means that no potency is given here.
Potency is read from the fitted curve at half-maximal effect.

Sequence of Luciferin 4-monooxygenase (Photinus pyralis) (P08659 whole entry, looked up): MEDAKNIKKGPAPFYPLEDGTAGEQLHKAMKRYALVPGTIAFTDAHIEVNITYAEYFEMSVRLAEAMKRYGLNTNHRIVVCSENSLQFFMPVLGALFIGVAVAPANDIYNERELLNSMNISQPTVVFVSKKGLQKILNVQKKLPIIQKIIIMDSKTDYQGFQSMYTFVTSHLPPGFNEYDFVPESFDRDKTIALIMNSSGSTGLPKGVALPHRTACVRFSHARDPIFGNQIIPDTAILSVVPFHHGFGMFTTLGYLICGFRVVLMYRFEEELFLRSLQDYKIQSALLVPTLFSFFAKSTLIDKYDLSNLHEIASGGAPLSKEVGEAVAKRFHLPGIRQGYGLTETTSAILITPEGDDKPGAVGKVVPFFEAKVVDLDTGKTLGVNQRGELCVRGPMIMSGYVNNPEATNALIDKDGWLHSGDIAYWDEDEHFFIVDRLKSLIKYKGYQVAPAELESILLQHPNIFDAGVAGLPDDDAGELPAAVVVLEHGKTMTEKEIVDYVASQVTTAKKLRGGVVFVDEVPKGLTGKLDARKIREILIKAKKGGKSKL

The experiment has as its target Luciferin 4-monooxygenase (Photinus pyralis) (UniProt P08659). As to the kind of experiment: qHTS profiling assay for firefly luciferase inhibitor/activator using purifed enzyme and Km concentrations of substrates (counterscreen for miR-21 project). Also: nearly all actives have a fitted effect of over 55% in size. The note with it: purified FLuc, luminescence inhibition; series mostly up to 57.5 µM. In outline:
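Purified P. pyralis luciferase, 10 nM final, with Km-level 10 uM D-luciferin and 10 uM ATP in 50 mM Tris acetate pH 7.5, 10 mM Mg acetate, 0.01% Tween-20, 0.05% BSA; 6-point qHTS titration about 60 µM downward; luminescence read.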
In general terms: Quantitative high-throughput screening tests each substance at several concentrations.
As to `CCN(CC)C(=O)CSc1nc2ccsc2c(=O)n1Cc1ccccc1Cl`, the Potency result was “inactive”. Then `Cc1cc2n(n1)C(c1cc(C(C)(C)C)c(O)cc1O)Nc1ccccc1-2` (configuration not stated), with “inactive”. The same measure for `Cc1cc(C(=O)N/N=C/c2ccccc2[N+](=O)[O-])c(C)o1`: 16.9 µM (active). As for `Cc1cccc(-n2c(C)cc(/C=N/NC(N)=S)c2C)c1`, the Potency result is “inactive”.

Regarding `CCn1c(CSc2nc(C)cc(C)n2)nnc1SCC(N)=O`, the Potency result is “inactive”. As to `Cc1ccc(C(=O)N2c3ncnn3C3(CCCCC3)[C@@H]3CCCC[C@@H]32)cc1`, the Potency result is “inactive”. The same measure for `Cc1cccc2c(=O)cc(CSc3ccccc3NC(=O)C(C)C)[nH]c12`: “inactive”; for `CCCS(=O)(=O)c1c(Nc2ccccc2C)sc(C(=O)c2ccccc2)c1N`: “inactive”; for `Cc1cc(NC(=O)CSc2nnc(Nc3ccccc3F)s2)no1`: “inactive”. The same measure for `Cc1ccc2nc(-c3ccc(SCC(=O)Nc4cc(C)on4)nc3)[nH]c2c1`: 0.757 µM (active). The same measure for `COc1ccc(-c2csc(-c3cccs3)n2)cc1OC`: 23.9 µM (active); for `CCOc1cccc(/C=N/NC(=S)NCCN2CCOCC2)c1O`: “inactive”. On to `CN(C)c1ccc(NC(=O)CSc2nc(-c3ccco3)cc(C(F)(F)F)n2)cc1`, for which the Potency result was “inactive”. The same measure for `O=C(NCc1cccs1)c1cc(-c2ccccn2)nc2ccc(Br)cc12`: “inactive”. Take `COc1cccc(OCc2cc(/C=N/NC(=O)c3nc(Cl)c(Cl)c(N)c3Cl)ccc2OC)c1`: the Potency result is “inactive”. Then `Cc1ccc(N(C(=O)Cc2cccs2)C(C(=O)NCC2CCCO2)c2ccncc2)cc1` (configuration not stated), with 16.9 µM (active). The same measure for `COc1cc(OC)cc(-c2nc3nc(C)c(CCC(=O)Nc4ccc(C)cc4)c(C)n3n2)c1`: “inactive”; for `CCOC(=O)c1cc(C)sc1NC(=O)C1CCC1`: “inactive”. Turning to `O=C(NNC(=S)Nc1ccc(Br)cc1Cl)c1ccco1`, the Potency was 16.9 µM (active). Then `COc1ccc(NC(=O)NC(C)c2c(-n3cccc3)sc(C)c2C)cc1OC` (configuration not stated), with “inactive”; and `COc1ccc(NC2CCCN(C(=O)c3ccncc3)C2)cc1` (configuration not stated), with “inactive”. Then `O=C(COC(=O)c1n[nH]c2ccccc12)NCc1ccccc1`, with “inactive”.

As for `CC(=O)c1ccc(S(=O)(=O)NCCC(=O)N2CCN(c3ccccn3)CC2)cc1`, the Potency result is “inactive”. Then `CCOc1ccc(NC(=O)c2cc3c(=O)n(Cc4cccs4)ccc3nc2C)cc1`, with “inactive”; and `COC(=O)c1ccc(NC(=O)c2cc(S(=O)(=O)N3CCC(C)CC3)cn2C)cc1`, with “inactive”.

On to `Cc1nn(Cc2ccc(F)cc2)c(C)c1NC(=O)c1cc(CC(C)C)on1`, for which the Potency result was “inactive”.

For the compound `O=C(COc1cccc(-n2cnnn2)c1)NCCC1=CCCCC1`, the Potency entry was “inactive”.
